Screens: PubChem BioAssay, National Center for Advancing Translational Sciences (NCATS)
PKM2 activator = qHTS Assay for Activators of Human Muscle isoform 2 Pyruvate Kinase | purified PKM2, Kinase-Glo ATP luminescence, activation; response scale: 0% is enzyme alone, no compound | Potency, µM (highest dose often 57.5 µM), inactives show top-dose activation, actives largely listed as activators | 260,000 compounds, 0.34% hits; further: nearly all actives have a fitted effect of over 55% in size
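ATP formation by purified human PK-M2, quantified via coupled luciferase luminescence after 1 h at room temperature with 0.1 mM ADP and 0.5 mM PEP final.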
TrxR1 substrate = qHTS Assay for Substrates of Mammalian Selenoprotein Thioredoxin Reductase 1 (TrxR1): qHTS; Thioredoxin reductase 1, cytoplasmic (Rattus norvegicus), O89049; purified TrxR1 substrate turnover, NADPH consumption readout; Potency, µM (titrated, usually from 114 µM), for inactives: at the top dose activity change, negative = substrate turnover; 390,000 compounds, 0.01% hits; AID 588456, 2011; further: nearly all actives have a fitted effect of over 50% in size
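Rat TrxR1, dispensed at 90 nM, was prereduced with 400 uM NADPH (final) for 5 min at ~22 deg C, then incubated with compound 15 min before 400 uM selenite. A first-read NADPH fluorescence drop versus no-compound background flagged substrates.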
Apoferritin bind = qHTS Assay for Identification of Novel General Anesthetics | Ferritin light chain (Equus caballus), P02791 | apoferritin/1-aminoanthracene competitive binding, fluorescence | Potency, µM (highest dose often 77.5 µM), for inactives: at the highest dose activity change, negative = displacement, most hits filed as inhibitors | 350,000 compounds, 0.074% hits; further: nearly all actives have a fitted effect of over 20% in size
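Horse-spleen apoferritin (10 uM) was mixed with 50% saturated 1-aminoanthracene in PBS, exposed to compounds for 10 min at room temperature, and read for fluorescence (ex 380 nm, em 535 nm). Competitive displacement was fitted with a four-parameter Hill equation.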
TrxR1 inh = qHTS Assay for Inhibitors of Mammalian Selenoprotein Thioredoxin Reductase 1 (TrxR1): qHTS | Thioredoxin reductase 1, cytoplasmic (Rattus norvegicus), O89049 | recombinant rTrxR1, NADPH fluorescence consumption, selenite substrate | Potency, µM (series often up to 114 µM), inactives show at the highest dose activity change, negative = inhibition, hits mostly inhibitors | 390,000 compounds, 1% hits; further: nearly all actives have a fitted effect of over 65% in size
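Rat TrxR1 (90 nM in the dispensed reagent) was pre-reduced with 400 uM NADPH for 5 min at room temperature, then incubated with compound for 15 min. After 400 uM selenite was added, NADPH fluorescence (Ex 340/Em 450 nm) was followed for 8 min.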
GALK inh = qHTS Assay for Inhibitors of Human Galactokinase (GALK). P51570. Purified GALK, Kinase-Glo residual ATP luminescence. Potency, µM (series often up to 57.5 µM), for inactives: at the highest dose activity change, negative = inhibition, actives largely listed as inhibitors. 270,000 compounds, 0.007% hits. AID 1868, 2009
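Quantitative HTS: GALK 5 nM, ATP 35 uM, galactose 100 uM, 1 h room temperature, then luciferase-based ATP detection.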
IDH1 R132H inh = qHTS for Inhibitors of mutant isocitrate dehydrogenase 1 (IDH1): qHTS | Isocitrate dehydrogenase [NADP] cytoplasmic (Homo sapiens), O75874 | IDH1-R132H enzyme, NADPH consumption, diaphorase/resazurin fluorescence | Potency, µM (series often up to 76.6 µM), without a hit: at the top dose activity change, negative = inhibition, hits mostly inhibitors | 390,000 compounds, 0.093% hits; further: nearly all actives have a fitted effect of over 65% in size
Target sequence (O75874 whole entry R132H, stated change not applied): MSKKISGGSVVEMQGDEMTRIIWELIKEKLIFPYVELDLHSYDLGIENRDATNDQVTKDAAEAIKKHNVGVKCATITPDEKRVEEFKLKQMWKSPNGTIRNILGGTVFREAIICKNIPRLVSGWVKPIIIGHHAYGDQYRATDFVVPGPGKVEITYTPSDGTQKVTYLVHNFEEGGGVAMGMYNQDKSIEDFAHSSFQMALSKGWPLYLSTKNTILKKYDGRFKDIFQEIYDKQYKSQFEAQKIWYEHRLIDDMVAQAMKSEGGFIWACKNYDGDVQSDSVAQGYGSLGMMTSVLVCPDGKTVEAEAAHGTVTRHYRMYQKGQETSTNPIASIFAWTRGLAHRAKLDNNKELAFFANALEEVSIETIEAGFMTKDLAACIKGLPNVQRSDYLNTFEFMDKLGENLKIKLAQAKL
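IDH1-R132H (0.5 ug/mL dispensed) in pH 7.5 Tris buffer was preincubated 30 min with compound, then given a substrate mix of 0.016 mM NADPH and 2 mM alpha-KG for 80 min at room temperature; remaining NADPH was read by diaphorase/resazurin fluorescence.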
* hit, by the source's call; i = inactive; ? = inconclusive; nt = not tested or not shown; ! = repeats disagree; [ ] = remark or other dose. Shown are actives, neighbours in structure and some others; about 1.3% of the full set was active somewhere. The call rests on the fitted dose curve; in most records, active means well fitted curve in the direction sought with a large enough effect; inconclusive means small, poorly fitted or top-dose-only effect, or another doubt; inactive means no such curve, though single readings can be large; an effect the other way counts as inactive or inconclusive. On the % scale 0 is the no-effect control and ±100 the full control effect; potency means the concentration at half of the fitted maximal effect.

SMILES	PKM2 activator	TrxR1 substrate	Apoferritin bind	TrxR1 inh	GALK inh	IDH1 R132H inh
CCCc1cc(=O)oc2c(CN3CCN(C)CC3)c(O)c(Cl)cc12	-3%	i	939%	40µM*	6%	6%
Cc1c(CC(=O)NCc2ccc(F)cc2)c(=O)oc2cc(O)c(Cl)cc12	nt	893%	i	79µM*	nt	5%
CCCCCN(CCCCC)c1ccc(/C=C/c2ccnc3ccccc23)cc1	nt	-16%	nt	-19%	nt	nt
CC[C@@]1(c2ccccc2)NC(=O)NC1=O	nt	nt	-4%	nt	nt	nt
O=C(NC(NNc1ccc([N+](=O)[O-])cc1)(C(F)(F)F)C(F)(F)F)c1ccccc1Cl	5%	-22%	?	3.2µM*	-2%	-2%
CCOC(=O)c1c(NS(=O)(=O)c2cccc(OC)c2)sc2c1CCC2	16µM*	4%	-2%	?	-3%	-3%
Cc1occc1C(=O)NCc1ccccc1F	-3%	9%	-12%	10µM*	-1%	0%
N#CC1(C#N)C(C(N)=O)C1c1ccccc1 (configuration not stated)	-24%	-8%	3%	-29%	0%	2%
Cc1cc2ccccn2c1C(=O)c1ccc([N+](=O)[O-])o1	-1%	7%[57.1 µM]	?	11µM*	0%	1%
CC(=O)c1ccc(OCc2cc(C(=O)N3CCOCC3)no2)cc1	-1%[0.46 µM]	8%	-5%	8%	-2%	1%
COc1cccc(Cn2cnc3c(cnn3C(C)(C)C)c2=O)c1	nt	1%	nt	18%	nt	nt
CN(C)CCNc1oc(COc2cccc(Cl)c2)nc1C#N	-1%	0%	?	?	3%	4%
COc1ccccc1CNC(=O)c1ccoc1C	6%	-2%	-13%	?	3%	1%
CNC(C)C#Cc1c(-c2cc(OC)c(OC)c(OC)c2)noc1C (configuration not stated)	0%	7%	-14%	71µM*!	nt	-5%
Cc1ccc(S(=O)(=O)N2CCCC2C(=O)OCc2ccco2)cc1 (configuration not stated)	19%	10%	3%	7.9µM*	0%	1%
Cc1ccc(S(=O)(=O)NC(=S)NC2CCCCC2)cc1	2%	8%	-7%	3.5µM*	1%	-9%
CS(=O)(=O)N(CC(=O)Nc1ccc(Br)cc1)c1ccccc1Br	nt	-3%[57.1 µM]	6%	21%[57.1 µM]	nt	-7%
COc1ccc(CN2CCN(S(=O)(=O)c3ccc(NC(C)=O)cc3)CC2)cc1OC	26%	11%[57.1 µM]	-20%	14%	4%	8%
CCn1cc2nc(SCc3cc(C)ccc3C)n(Cc3ccc(C)cc3)c(=O)c2n1	nt	-5%[57.1 µM]	-6%	2%[57.1 µM]	nt	-10%
Cc1cccc(NC(=S)NC(=O)/C=C/c2ccco2)c1	3%	4%	?	22µM*	-1%	13%
CCCCCCCCNS(=O)(=O)CCNCCCC	nt	-5%	nt	-15%	nt	9%
O=C(CSc1ccc(F)cc1)N1CCN(S(=O)(=O)c2ccccc2)CC1	3.2µM*	-1%	-2%	10%	8%	-3%
Cc1ccc(-n2nc(C)c3c(C(=O)NCCc4ccc(S(N)(=O)=O)cc4)cc(C)nc32)cc1	nt	10%	-7%	20%	nt	4%
CCN(CC)CCOC(=O)/C=C/c1ccccc1	-10%	-2%	9%	13%	1%	6%
CCC1CO/C(=C(\C(Cl)=C(Cl)Cl)[N+](=O)[O-])N1 (configuration not stated)	-3%	4%	?	16µM*	0%	-1%
